The panel holds about 79,000 compounds, 15% with a hit somewhere; the sample as a whole holds those more often. No stated cut-off is given here; in the data, active means growth inhibition above about 70%; inactive means the rest.
Columns and labels:
[1] = NCI Yeast Anticancer Drug Screen. Data for the rad50 strain (AID 155);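 further: 0% = growth of vehicle-only cultures of the same strain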; details: S. cerevisiae rad50 strain growth inhibition; at 50.0 µM; hits give high values
In short: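 Growth of the mutant yeast was measured after compound exposure and referenced to vehicle-treated cultures.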

[2] = NCI Yeast Anticancer Drug Screen. Data for the mec2-1 strain (AID 157); details: S. cerevisiae mec2-1 strain, at 50.0 µM, hits give high values
In short: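 Readout is yeast growth inhibition, normalised to vehicle-treated controls, in the mec2-1 strain exposed to compound.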

[3] = NCI Yeast Anticancer Drug Screen. Data for the sgs1 mgt1 strain (AID 161);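 further: 0% = growth of cultures given vehicle only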; details: S. cerevisiae sgs1 mgt1 strain, at 50.0 µM, hits give high values
In short: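 Growth of a repair-deficient yeast mutant was monitored after compound treatment and expressed as inhibition relative to vehicle-treated cultures.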

[4] = NCI Yeast Anticancer Drug Screen. Data for the cln2 rad14 strain (AID 165);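 further: 0% = growth equal to vehicle treated cultures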; details: S. cerevisiae cln2 rad14 strain, at 50.0 µM, hits give high values
In short: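 Relative to vehicle controls, growth inhibition of compound-treated cln2 rad14 yeast was recorded.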

[5] = NCI Yeast Anticancer Drug Screen. Data for the bub3 strain (AID 167); details: S. cerevisiae bub3 mutant strain, at 50.0 µM, hits give high values
In short: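 Whole-cell yeast assay. The mutant strain was incubated with compounds, and growth inhibition was determined by comparison with vehicle-treated cells.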

[6] = NCI Yeast Anticancer Drug Screen. Data for the mlh1 rad18 strain (AID 175); details: S. cerevisiae mlh1 rad18 strain growth inhibition; at 50.0 µM; hits give high values
In short: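 Test agents were incubated with a yeast strain of defined genotype (DNA damage repair defect). Inhibition of growth was derived by comparison with vehicle-exposed cultures.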

Measured: growth inhibition

C=CCC(OC(=O)C=C(C)C)c1ccc2c(c1)OCO2 (stereo not given)
inactive: [1] -23.6% | [2] -31.9% | [3] -6.65% | [4] -5.5% | [5] 38.8% | [6] 6.3%

Cc1ccccc1N(C(=O)C(=O)O)c1ccccc1C
inactive: [1] 1.35% | [2] 7.75% | [3] 8% | [4] 7.95% | [5] -0.5% | [6] 0.15%

NC(=O)c1cc2c(c3c1CCCC3)CCCC2
inactive: [1] 4.2% | [2] -6.6% | [3] -3.55% | [4] -52% | [5] -13.9% | [6] -2.3%

CCOc1ccc2ccccc2c1
inactive: [1] -28.2% | [2] 0.7% | [3] 1.25% | [4] -49.5% | [5] -3.15% | [6] -19.7%

Cc1[nH]c(=O)nc(N/N=C/c2ccc(O)cc2)c1C(=O)Nc1ccc(Cl)cc1
inactive: [1] -17.6% | [2] -16% | [3] -20.6% | [4] -3.15% | [5] -12.6% | [6] -25.9%

Nc1ncc2c(n1)-c1ccccc1OC2NC1CC1 (stereo not given)
inactive: [1] 2.5% | [2] 12.1% | [3] -29.2% | [4] -5.55% | [5] -36.2% | [6] -4.65%

Cc1ccc(C)n1-n1c(-c2ccccc2)n[nH]c1=O
inactive: [1] -19.8% | [2] -20.9% | [3] -2.7% | [4] -3.4% | [5] -27.7% | [6] -12.3%

O=c1c2cc(Cl)ccc2on1CN1CCOCC1
inactive: [1] 3.4% | [2] 11.4% | [3] 17% | [4] -3.9% | [5] 5.4% | [6] 5.8%

COc1cc(C2SC(N)=Nc3c2c(C)nn3C(=O)c2ccccc2O)ccc1O (stereo not given)
inactive: [1] -4.9% | [2] 24.1% | [3] 22.5% | [4] -1.35% | [5] 40.4% | [6] 16%

CC(=O)C1CC(CCC2([N+](=O)[O-])CCC(C)(O)C(C(C)=O)C2)([N+](=O)[O-])CCC1(C)O (stereo not given)
inactive: [1] 3.3% | [2] 5.05% | [3] 6.7% | [4] 2.6% | [5] 12.3% | [6] 20.6%

C=CC[Si](CC=C)(CC=C)OCC
inactive: [1] 22.5% | [2] -17.6% | [3] 4.05% | [4] 7% | [5] -6% | [6] 17.4%

O=C1CCC(CC2CCCCC2)CC1
inactive: [1] -6.7% | [2] -3.95% | [3] -2.8% | [4] -58.6% | [5] -17.7% | [6] -12.2%

COc1cc(/C=C/C=C2\CC(C)C/C(=C\C=C\c3ccc(O)c(OC)c3)C2=O)ccc1O (stereo not given)
inactive: [1] 9% | [2] 8.3% | [3] 6.05% | [4] 18.2% | [5] 0.85% | [6] 8.2%

CCOC(=O)c1ccc(-n2cnc(-c3ccc([N+](=O)[O-])cc3)c2)cc1
inactive: [1] -4.55% | [2] -7.2% | [3] -8.8% | [4] -7.15% | [5] -1.15% | [6] -16.2%

c1ccc(C[n+]2cccc3ccccc32)cc1
inactive: [1] 1.75% | [2] -29.6% | [3] -7.1% | [4] 6.25% | [5] -1.95% | [6] -12.2%

C(=N\Nc1nc2ccccc2s1)/c1cccs1
inactive: [1] 16.9% | [2] 33% | [3] 23.6% | [4] 16.1% | [5] 36.4% | [6] 29.4%

CCCCCC(=O)OCC(CC)CC
inactive: [1] -8.05% | [2] -6.55% | [3] -13.3% | [4] -29.6% | [5] -1.05% | [6] 5.35%

O=[N+]([O-])c1cccnc1Oc1cccc(C(F)(F)F)c1
inactive: [1] -16.8% | [2] 21.9% | [3] 14.4% | [4] -7.95% | [5] -16.1% | [6] 1.15%

CCOc1ccc(/C=C2N=C(/C=C/c3ccccc3)OC\2=O)cc1
inactive: [1] 19% | [2] 14.8% | [3] 19.1% | [4] 16.6% | [5] 3.2% | [6] 3.75%

Cc1cc(-c2ccccc2)nc(Nc2nc3ccccc3o2)n1
inactive: [1] 9.2% | [2] 1.1% | [3] 10.6% | [4] 6.35% | [5] -9.45% | [6] -2.3%
